According to ChEMBL document CHEMBL2218924, “A broad activity screen in support of a chemogenomic map for kinase signalling research and drug discovery” (Biochem J, 2013):

How the values were obtained:
[1] = target: T1, Ephrin type-B receptor 1 (Homo sapiens) (UniProt P54762); conditions: at 10 µM
T1 sequence (whole entry): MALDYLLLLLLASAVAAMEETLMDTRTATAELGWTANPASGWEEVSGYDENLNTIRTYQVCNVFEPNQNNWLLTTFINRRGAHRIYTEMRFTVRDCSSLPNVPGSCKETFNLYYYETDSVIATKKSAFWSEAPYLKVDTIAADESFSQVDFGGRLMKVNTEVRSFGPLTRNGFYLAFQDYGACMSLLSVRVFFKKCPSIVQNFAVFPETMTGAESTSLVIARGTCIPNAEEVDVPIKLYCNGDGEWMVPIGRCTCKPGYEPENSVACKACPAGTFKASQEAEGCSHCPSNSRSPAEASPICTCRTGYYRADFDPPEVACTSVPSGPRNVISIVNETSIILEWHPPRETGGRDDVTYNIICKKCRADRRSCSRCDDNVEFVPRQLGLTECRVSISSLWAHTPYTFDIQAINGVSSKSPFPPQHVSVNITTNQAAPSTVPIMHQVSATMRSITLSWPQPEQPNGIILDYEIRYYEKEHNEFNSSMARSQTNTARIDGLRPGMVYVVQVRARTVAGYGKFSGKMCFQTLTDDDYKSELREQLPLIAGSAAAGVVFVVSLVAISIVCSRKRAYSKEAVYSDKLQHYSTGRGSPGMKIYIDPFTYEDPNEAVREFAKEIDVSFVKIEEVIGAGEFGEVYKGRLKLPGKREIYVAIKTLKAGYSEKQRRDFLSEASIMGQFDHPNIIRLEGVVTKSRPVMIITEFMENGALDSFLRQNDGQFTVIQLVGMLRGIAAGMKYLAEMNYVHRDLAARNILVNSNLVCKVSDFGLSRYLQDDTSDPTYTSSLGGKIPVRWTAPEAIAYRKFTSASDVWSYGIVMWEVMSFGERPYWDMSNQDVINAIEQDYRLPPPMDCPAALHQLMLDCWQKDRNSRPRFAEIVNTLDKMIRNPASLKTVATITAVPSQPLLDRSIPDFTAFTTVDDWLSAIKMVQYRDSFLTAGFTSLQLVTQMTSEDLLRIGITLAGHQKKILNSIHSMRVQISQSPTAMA

[2] = target: T2, Ephrin type-B receptor 2 (Homo sapiens) (UniProt P29323); conditions: at 10 µM
T2 sequence (whole entry): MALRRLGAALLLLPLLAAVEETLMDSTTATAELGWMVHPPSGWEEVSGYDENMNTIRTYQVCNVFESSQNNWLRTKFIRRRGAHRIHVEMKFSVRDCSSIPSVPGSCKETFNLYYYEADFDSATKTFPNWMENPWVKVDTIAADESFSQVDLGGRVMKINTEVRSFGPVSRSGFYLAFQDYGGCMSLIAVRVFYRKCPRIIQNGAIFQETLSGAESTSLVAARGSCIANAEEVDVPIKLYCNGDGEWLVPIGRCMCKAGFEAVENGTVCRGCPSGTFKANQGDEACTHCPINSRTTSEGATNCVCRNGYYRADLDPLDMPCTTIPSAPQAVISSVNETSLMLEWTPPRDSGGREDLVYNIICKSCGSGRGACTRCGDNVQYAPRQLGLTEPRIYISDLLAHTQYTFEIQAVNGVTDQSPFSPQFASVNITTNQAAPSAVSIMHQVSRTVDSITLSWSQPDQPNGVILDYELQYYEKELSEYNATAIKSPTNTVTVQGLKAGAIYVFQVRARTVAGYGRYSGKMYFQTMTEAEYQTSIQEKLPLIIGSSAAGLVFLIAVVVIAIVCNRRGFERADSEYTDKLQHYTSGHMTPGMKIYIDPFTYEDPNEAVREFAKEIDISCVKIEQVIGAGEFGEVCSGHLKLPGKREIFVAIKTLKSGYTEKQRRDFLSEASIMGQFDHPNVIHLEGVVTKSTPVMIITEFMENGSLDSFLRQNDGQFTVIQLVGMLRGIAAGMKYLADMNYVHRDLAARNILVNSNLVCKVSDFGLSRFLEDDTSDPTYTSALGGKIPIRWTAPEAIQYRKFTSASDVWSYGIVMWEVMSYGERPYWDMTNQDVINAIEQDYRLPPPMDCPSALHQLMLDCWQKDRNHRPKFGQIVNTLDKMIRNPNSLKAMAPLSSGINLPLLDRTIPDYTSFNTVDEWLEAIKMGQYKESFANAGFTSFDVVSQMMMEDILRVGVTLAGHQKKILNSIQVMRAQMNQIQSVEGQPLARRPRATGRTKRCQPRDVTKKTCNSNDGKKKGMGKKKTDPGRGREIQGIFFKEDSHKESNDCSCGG

[3] = target: T3, Ephrin type-B receptor 4 (Homo sapiens) (UniProt P54760); conditions: at 1 µM
T3 sequence (whole entry): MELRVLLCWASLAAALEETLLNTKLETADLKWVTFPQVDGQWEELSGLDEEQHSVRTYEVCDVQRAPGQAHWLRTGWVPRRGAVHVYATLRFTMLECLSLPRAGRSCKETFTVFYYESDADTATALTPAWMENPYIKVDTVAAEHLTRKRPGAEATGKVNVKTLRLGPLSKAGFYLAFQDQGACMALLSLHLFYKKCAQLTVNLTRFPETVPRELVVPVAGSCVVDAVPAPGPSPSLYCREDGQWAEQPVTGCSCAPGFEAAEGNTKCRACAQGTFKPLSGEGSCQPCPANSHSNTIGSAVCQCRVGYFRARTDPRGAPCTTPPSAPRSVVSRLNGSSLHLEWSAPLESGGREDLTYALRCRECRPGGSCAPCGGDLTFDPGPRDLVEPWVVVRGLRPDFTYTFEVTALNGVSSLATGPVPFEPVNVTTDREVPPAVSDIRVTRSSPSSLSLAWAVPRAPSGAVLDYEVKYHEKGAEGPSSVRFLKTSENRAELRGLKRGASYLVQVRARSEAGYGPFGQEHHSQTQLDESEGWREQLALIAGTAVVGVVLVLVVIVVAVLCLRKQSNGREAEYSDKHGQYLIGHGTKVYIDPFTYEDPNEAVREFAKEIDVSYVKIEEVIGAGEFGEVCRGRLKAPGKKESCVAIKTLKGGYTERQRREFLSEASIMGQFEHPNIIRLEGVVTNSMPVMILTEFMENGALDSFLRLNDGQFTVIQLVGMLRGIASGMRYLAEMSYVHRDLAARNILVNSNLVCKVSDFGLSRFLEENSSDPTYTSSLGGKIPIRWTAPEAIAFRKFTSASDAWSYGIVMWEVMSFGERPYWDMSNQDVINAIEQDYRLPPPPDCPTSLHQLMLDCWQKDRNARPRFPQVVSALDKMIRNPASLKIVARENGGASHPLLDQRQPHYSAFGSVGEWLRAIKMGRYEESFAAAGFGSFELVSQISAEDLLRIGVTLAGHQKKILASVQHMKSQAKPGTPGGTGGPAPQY

[4] = target: T3, Ephrin type-B receptor 4 (Homo sapiens); conditions: at 10 µM
[5] = target: Receptor tyrosine-protein kinase erbB-4 (Homo sapiens) (UniProt Q15303); conditions: at 1 µM
[6] = target: Focal adhesion kinase 1 (Homo sapiens) (UniProt Q05397); conditions: at 1 µM
[7] = target: Focal adhesion kinase 1 (Homo sapiens) (UniProt Q05397); conditions: at 10 µM
[8] = target: Fibroblast growth factor receptor 1 (Homo sapiens) (UniProt P11362); conditions: at 1 µM
[9] = target: Fibroblast growth factor receptor 1 (Homo sapiens) (UniProt P11362); conditions: at 10 µM
[10] = target: Fibroblast growth factor receptor 2 (Homo sapiens) (UniProt P21802); conditions: at 1 µM
[11] = target: Fibroblast growth factor receptor 2 (Homo sapiens) (UniProt P21802); conditions: at 10 µM
[12] = target: Fibroblast growth factor receptor 3 (Homo sapiens) (UniProt P22607); conditions: at 1 µM
[13] = target: Fibroblast growth factor receptor 3 (Homo sapiens) (UniProt P22607); conditions: at 10 µM
[14] = target: T2, Ephrin type-B receptor 2 (Homo sapiens); conditions: at 1 µM
[15] = target: T4, Ephrin type-B receptor 3 (Homo sapiens) (UniProt P54753); conditions: at 1 µM
T4 sequence (whole entry): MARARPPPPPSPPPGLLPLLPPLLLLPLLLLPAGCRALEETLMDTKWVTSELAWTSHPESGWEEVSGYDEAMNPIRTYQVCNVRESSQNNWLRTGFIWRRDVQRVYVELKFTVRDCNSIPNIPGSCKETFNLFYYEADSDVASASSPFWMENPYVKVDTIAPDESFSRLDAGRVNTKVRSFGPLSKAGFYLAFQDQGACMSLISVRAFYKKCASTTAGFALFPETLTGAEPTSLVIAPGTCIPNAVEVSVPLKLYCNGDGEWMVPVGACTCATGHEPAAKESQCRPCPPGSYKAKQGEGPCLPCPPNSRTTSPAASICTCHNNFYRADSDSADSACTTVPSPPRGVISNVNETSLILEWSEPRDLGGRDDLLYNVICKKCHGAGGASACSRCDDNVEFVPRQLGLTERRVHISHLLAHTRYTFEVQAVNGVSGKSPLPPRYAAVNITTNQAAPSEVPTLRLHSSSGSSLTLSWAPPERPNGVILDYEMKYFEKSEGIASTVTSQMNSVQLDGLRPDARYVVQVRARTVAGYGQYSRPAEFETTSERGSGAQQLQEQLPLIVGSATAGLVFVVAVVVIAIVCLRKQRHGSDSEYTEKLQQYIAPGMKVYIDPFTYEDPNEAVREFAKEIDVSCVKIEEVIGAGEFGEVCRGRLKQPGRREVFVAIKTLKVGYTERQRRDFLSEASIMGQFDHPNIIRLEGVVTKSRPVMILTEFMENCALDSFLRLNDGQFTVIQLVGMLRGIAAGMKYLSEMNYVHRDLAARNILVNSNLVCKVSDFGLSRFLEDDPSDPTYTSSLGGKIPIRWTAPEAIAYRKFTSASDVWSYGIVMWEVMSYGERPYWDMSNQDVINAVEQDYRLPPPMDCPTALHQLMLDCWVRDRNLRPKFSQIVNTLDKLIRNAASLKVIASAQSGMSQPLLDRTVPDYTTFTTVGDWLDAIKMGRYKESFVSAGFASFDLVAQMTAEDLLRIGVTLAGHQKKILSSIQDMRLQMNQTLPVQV

[16] = target: T4, Ephrin type-B receptor 3 (Homo sapiens); conditions: at 10 µM
[17] = target: Receptor tyrosine-protein kinase erbB-4 (Homo sapiens) (UniProt Q15303); conditions: at 10 µM
[18] = target: Fibroblast growth factor receptor 4 (Homo sapiens) (UniProt P22455); conditions: at 1 µM
[19] = target: Fibroblast growth factor receptor 4 (Homo sapiens) (UniProt P22455); conditions: at 10 µM
[20] = target: Tyrosine-protein kinase Fer (Homo sapiens) (UniProt P16591); conditions: at 1 µM
Tyrosine-protein kinase Fer (Homo sapiens), sequence (P16591 whole entry, looked up): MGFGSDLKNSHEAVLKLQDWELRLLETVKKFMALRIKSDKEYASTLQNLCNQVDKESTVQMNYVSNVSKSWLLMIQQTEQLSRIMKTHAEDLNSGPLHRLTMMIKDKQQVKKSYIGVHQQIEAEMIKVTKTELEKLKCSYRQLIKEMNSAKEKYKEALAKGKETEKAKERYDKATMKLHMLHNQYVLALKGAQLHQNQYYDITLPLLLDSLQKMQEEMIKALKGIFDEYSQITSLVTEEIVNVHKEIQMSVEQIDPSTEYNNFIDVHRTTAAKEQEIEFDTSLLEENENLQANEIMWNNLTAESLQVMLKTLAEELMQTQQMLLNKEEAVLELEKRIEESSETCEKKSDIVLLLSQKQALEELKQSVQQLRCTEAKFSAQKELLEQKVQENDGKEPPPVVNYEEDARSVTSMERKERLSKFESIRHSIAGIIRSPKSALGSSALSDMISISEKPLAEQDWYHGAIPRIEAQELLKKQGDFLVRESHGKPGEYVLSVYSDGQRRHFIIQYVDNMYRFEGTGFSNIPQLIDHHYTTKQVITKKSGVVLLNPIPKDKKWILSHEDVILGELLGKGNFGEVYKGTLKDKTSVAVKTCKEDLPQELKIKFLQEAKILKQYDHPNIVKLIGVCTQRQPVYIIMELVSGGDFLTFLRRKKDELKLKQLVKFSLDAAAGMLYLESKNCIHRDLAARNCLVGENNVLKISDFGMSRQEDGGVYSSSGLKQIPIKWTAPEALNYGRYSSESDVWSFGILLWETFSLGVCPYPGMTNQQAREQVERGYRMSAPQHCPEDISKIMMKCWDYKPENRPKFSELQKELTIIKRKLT

Fibroblast growth factor receptor 1 (Homo sapiens), sequence (P11362 22-822 limits assumed): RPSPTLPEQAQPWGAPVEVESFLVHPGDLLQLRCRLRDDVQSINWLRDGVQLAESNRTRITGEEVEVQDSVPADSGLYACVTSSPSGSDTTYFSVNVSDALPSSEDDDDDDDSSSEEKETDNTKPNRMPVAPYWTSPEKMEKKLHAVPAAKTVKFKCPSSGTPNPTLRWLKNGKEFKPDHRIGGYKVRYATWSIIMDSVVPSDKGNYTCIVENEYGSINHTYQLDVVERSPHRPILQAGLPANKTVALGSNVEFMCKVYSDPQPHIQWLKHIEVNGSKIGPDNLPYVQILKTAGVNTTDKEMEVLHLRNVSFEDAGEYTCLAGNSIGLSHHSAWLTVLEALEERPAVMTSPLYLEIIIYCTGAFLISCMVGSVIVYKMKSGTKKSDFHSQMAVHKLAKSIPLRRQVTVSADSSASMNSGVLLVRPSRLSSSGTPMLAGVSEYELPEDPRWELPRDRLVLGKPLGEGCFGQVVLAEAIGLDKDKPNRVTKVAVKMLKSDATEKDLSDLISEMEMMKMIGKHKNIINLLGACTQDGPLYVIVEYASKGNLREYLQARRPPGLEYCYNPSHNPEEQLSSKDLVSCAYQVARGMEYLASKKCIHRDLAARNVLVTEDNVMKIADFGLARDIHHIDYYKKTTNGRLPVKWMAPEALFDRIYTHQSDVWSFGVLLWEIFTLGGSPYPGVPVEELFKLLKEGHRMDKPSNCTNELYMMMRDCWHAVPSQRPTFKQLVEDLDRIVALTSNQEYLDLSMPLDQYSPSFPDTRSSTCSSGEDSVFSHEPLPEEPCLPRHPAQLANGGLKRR
Fibroblast growth factor receptor 3 (Homo sapiens), sequence (P22607 23-806 limits assumed): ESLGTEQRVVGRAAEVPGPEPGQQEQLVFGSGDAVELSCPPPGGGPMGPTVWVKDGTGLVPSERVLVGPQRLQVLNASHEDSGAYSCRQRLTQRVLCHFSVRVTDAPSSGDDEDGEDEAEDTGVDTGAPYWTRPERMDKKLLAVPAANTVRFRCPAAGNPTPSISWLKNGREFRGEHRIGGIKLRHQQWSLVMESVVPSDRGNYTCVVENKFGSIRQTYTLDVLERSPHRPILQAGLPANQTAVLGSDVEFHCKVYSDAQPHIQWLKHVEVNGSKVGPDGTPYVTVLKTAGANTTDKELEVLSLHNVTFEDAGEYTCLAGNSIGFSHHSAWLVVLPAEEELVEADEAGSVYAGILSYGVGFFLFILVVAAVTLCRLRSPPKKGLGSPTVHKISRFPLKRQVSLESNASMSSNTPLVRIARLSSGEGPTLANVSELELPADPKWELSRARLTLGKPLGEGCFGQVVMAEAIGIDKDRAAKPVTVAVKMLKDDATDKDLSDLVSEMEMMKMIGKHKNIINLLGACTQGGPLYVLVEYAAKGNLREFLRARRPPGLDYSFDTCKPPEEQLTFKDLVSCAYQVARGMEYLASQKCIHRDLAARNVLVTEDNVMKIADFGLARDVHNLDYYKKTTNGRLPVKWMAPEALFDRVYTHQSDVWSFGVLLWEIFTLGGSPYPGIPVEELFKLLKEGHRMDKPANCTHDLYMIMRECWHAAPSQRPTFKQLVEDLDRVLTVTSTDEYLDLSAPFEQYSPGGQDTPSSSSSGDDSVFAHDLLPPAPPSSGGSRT
Fibroblast growth factor receptor 4 (Homo sapiens), sequence (P22455 22-802 limits assumed): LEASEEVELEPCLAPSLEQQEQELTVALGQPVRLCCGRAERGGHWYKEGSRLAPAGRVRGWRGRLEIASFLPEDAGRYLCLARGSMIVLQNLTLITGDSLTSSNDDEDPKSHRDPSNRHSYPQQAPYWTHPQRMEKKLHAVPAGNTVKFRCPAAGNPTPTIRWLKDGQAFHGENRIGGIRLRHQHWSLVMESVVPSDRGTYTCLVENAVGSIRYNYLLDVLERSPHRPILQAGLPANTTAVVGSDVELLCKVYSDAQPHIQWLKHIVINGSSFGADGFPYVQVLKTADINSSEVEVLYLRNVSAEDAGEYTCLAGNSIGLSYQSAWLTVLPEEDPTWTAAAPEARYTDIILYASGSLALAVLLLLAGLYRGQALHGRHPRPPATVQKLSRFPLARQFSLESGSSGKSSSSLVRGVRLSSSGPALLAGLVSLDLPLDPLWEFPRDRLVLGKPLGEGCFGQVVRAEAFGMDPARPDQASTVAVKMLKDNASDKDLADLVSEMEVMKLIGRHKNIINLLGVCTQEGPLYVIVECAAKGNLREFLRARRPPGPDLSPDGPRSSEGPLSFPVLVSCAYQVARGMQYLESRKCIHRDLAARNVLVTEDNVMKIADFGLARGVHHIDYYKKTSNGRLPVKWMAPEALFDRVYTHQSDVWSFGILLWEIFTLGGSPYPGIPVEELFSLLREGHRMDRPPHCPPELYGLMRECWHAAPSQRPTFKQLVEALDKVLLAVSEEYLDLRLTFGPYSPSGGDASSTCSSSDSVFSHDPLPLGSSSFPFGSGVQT
Focal adhesion kinase 1 (Homo sapiens), sequence (Q05397 2-1052 limits assumed): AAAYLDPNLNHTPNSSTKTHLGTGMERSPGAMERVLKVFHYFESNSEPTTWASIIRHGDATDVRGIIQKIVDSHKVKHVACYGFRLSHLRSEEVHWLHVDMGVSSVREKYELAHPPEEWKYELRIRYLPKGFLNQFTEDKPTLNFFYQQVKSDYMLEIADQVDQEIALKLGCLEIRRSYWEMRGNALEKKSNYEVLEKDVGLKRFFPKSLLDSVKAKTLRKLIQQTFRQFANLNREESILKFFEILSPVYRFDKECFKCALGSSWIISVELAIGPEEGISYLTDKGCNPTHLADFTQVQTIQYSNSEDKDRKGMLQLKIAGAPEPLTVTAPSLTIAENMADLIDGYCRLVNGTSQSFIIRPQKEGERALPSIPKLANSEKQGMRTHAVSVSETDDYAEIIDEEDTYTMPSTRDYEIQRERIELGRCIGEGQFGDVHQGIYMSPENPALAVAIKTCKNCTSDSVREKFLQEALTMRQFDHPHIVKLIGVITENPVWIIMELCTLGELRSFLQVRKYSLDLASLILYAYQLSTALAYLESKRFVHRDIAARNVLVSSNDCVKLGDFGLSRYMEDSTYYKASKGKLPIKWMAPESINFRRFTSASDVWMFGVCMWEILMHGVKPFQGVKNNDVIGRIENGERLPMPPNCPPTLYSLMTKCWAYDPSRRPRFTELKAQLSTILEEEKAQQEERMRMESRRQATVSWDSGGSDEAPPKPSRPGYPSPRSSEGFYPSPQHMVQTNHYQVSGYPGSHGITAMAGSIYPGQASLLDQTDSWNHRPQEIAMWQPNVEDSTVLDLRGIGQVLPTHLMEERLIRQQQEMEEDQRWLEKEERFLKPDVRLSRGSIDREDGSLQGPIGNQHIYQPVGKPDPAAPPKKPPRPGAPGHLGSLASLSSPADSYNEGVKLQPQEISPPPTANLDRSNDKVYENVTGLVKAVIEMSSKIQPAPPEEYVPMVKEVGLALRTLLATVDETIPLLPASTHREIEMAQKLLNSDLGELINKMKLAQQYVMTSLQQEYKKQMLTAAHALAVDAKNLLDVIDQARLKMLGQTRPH
Fibroblast growth factor receptor 2 (Homo sapiens), sequence (P21802 22-821 limits assumed): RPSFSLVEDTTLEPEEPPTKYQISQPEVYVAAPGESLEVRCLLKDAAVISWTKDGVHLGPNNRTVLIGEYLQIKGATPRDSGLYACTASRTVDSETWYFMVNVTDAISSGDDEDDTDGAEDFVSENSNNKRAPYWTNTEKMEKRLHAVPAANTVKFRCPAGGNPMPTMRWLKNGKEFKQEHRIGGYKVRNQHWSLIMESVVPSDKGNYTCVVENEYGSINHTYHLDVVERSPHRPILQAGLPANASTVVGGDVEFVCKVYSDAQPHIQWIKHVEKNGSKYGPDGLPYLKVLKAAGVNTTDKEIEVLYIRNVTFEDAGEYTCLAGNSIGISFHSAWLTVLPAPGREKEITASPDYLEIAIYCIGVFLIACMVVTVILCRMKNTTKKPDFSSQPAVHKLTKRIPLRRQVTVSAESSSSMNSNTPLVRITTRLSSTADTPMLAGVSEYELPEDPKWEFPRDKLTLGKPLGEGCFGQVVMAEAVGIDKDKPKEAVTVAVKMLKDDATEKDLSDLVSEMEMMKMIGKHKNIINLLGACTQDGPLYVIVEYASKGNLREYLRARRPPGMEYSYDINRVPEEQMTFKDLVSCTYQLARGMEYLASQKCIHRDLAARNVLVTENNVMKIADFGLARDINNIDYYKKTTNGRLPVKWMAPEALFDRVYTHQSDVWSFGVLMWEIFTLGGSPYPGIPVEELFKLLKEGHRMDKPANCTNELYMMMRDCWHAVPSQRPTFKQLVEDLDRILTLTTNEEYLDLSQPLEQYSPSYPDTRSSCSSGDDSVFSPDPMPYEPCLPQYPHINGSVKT

| SMILES | residual activity [1] | residual activity [2] | residual activity [3] | residual activity [4] | residual activity [5] | residual activity [6] | residual activity [7] | residual activity [8] | residual activity [9] | residual activity [10] | residual activity [11] | residual activity [12] | residual activity [13] | residual activity [14] | residual activity [15] | residual activity [16] | residual activity [17] | residual activity [18] | residual activity [19] | residual activity [20] |
| --- | --- | --- | --- | --- | --- | --- | --- | --- | --- | --- | --- | --- | --- | --- | --- | --- | --- | --- | --- | --- |
| COc1ccc2c(c1)/C(=C/c1cnc[nH]1)C(=O)N2 | 59% | 97% | 98% | 77% | 127% | 99% | 25% | 65% | 3% | 53% | 12% | 61% | 14% |  |  |  |  |  |  |  |
| O=c1[nH]c2ccccc2n1C1CCN(Cc2ccc(-c3nc4cc5[nH]cnc5cc4nc3-c3ccccc3)cc2)CC1 | 76% | 90% | 109% | 117% | 99% | 143% | 87% | 112% | 38% | 111% | 78% | 115% | 99% | 119% | 123% (inactive) | 105% | 61% | 111% | 88% | 112% |
| O=C1NC(=O)c2c1c1c3ccccc3n3c1c1c2c2ccccc2n1C1CCC3O1 |  |  |  |  |  |  |  | 72% | 41% | 83% | 78% | 82% | 92% |  |  |  |  |  |  | 33% |
| O=[N+]([O-])/C=C/c1ccc2c(c1)OCO2 | 116% | 124% | 114% | 127% | 86% | 141% | 72% | 115% | 94% | 108% | 97% | 104% | 107% | 116% | 117% (inactive) | 111% | 101% | 135% | 104% | 114% |
